High-throughput results (PubChem)
This excerpt belongs to a sample that is enriched for hits.
Pf Dd2 growth: inhibitors of Plasmodium falciparum Dd2 growth; P. falciparum Dd2 growth, SYBR Green, 72 h; Potency, µM (doses to about 28.9 µM), without a hit: top-dose activity, negative = inhibition, actives largely listed as inhibitors; 120,000 compounds, 4.3% hits; active means well fitted inhibition curve with a large enough effect;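 further: plate controls were DMSO vehicle for no effect and reference drug for full effect; nearly all actives have a fitted effect of over 65% in size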
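Infected erythrocytes (Dd2, 0.3% parasitemia, 2.5% hematocrit final) are added to compound in RPMI-1640/Albumax II medium, grown 72 h at 37C in low oxygen, then lysed with saponin/Triton-X containing SYBR Green and read by fluorescence.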
* = called active by the depositor; i = inactive; ! = not active in a repeat; [ ] = dose if it differs, or a comment. Potency means the concentration at half of the fitted maximal effect.

SMILES	Pf Dd2 growth
Cc1ccc(-n2nc3c(N4CCC(C(=O)N5CCC(C)CC5)CC4)nnc(C)c3c2C)cc1	0.3%
CNC(=O)CN1CCCC(N2CCN(c3cccc(C(F)(F)F)c3)CC2)C1 (configuration not stated)	-23.5%
O=C(Nc1ccccc1F)N1CC2CCC(C1)N2Cc1ccc(-c2ccsc2)cc1	-4.5%
CCn1nccc1C(=O)N1C[C@@H]2CCCN3CCC[C@@H]([C@H]23)[C@H]1CCCC(=O)NCC1CC1	-19.2%
Cc1cccc(N2CCN(C(=O)c3ccc4c(c3)c(C)c(C)n4C)CC2C)c1 (configuration not stated)	i
CCOc1ccc2c(c1)c(=O)c(S(=O)(=O)c1ccc(C)cc1)cn2CC(=O)Nc1ccc(C)cc1	i
O=C(c1ccc(Cl)nc1)N1CCC(N2CC3CCCN3C2=O)CC1 (configuration not stated)	19.5%
CC(NC(=O)COc1ccc(F)cc1)C(=O)N1CCN(c2ccccn2)CC1 (configuration not stated)	i
COc1ccccc1CCC(=O)N1CC(c2noc(-c3ccccc3)n2)C1	0.4%
CCc1ccc(-n2c(=O)c3c4c(sc3n(Cc3ccc(F)cc3)c2=O)CCCC4)cc1	-13.3%
Cc1cc(C)c(NC(=O)Cn2cccc2-c2nc(-c3ccc(F)cc3)no2)c(C)c1	95.2%
CC(C)n1ccnc1CN1CCCC12CCN(c1ccc(C(F)(F)F)cn1)CC2	12.6µM*
CC(Cn1ccnc1-c1cn(C2CCNCC2)nn1)Oc1cccnc1 (configuration not stated)	-6.2%
O=C(c1ccoc1)N1CCc2nn(Cc3ccccc3)c(=O)n2CC1	7.2%
Cc1ccc(NC(=O)N2CC(C(=O)N(C)C)C3(CCOCC3)C2)cc1Cl (configuration not stated)	-17.4%
CC(=O)NCC(=O)N1Cc2ccccc2CC2(CCN(CC3CCCCC3)C2)C1 (configuration not stated)	-24.3%
CC(C)(C)C1CCc2nc(NC(=O)Cc3ccc(Cl)cc3)sc2C1 (configuration not stated)	10µM*
Cc1ccc(CSc2nc3cc(C(=O)NC4CCCC4)ccc3c(=O)n2Cc2ccccc2)cc1	15.8%
COCC(=O)NC[C@@H]1C=C(C)[C@H](Cc2nc3ccc(C(=O)OC)cc3[nH]2)C[C@H]1C(C)C	11.2µM*
Cc1ccc(-c2nc3c(cnn3-c3ccccc3)c(=O)n2-c2cccc(Cl)c2)cc1	-6.7%
COc1cccc(N2C(=O)NC(=NC3CCCCC3)C23CCN([S+](=O)([O-])c2cccs2)CC3)c1	-14.8%
COc1ccc(-n2nc(C)c([C@H]3C=C[C@@H](OC(=O)N[C@H](C)c4ccccc4)C3)c2C)cc1	7.94µM*
COc1ccccc1C(O)c1nc(Nc2ccncc2)n[nH]1 (configuration not stated)	21.4%[44.1 µM]
Cc1noc(C)c1Cc1ccc(C(=O)N2CCCCCCNC(=O)CC2)o1	i
COc1ccc(C(=O)Nc2ccc3c(c2)CN(Cc2cc(F)cc(F)c2)C(=O)C(C)O3)cc1 (configuration not stated)	-13.7%
SMILES	Pf Dd2 growth
C/C=C/CC(=O)N1CCC2(CCN(Cc3cccc(F)c3)CC2)C(CO)C1 (configuration not stated)	-19.9%
Cc1nccn1CC(=O)N1CCCC(c2ccc(C(=O)O)cc2)C1 (configuration not stated)	16.7%
CCc1cc(NCc2nc(-c3ccncc3)n[nH]2)n2nc(C)c(C)c2n1	-16.6%
O=C(Nc1cccc(Cl)c1)c1cnc2c(c1)N([S+](=O)([O-])c1cccnc1)CCC2	11.2µM*
CCOC(=O)c1ccc(NC(=O)c2cn(-c3ccccc3)nc2-c2ccc(C)cc2)cc1	4.4%
COCc1nc(CCNS(=O)(=O)c2ccccc2C)no1	17.4%
Cc1cc(-c2nc3ccncc3[nH]2)c(C)[nH]1	20µM*!
CNc1oc(-c2ccc(COc3ccc(C)cc3)o2)nc1C#N	-15.6%
CCN(CC)C(=O)C[C@@H]1c2nc(NC(=O)C3CCC3)sc2C[C@@H]2[C@](C)(CO)[C@H](O)CC[C@]21C	7.08µM*
COc1ccc(Nc2cnc3ccc(-c4ccccc4OC)nn23)cc1OC	-3.7%[44.1 µM]
CC1=C[C@@H](CN2CCC(C(N)=O)CC2)[C@H](C(C)C)C[C@H]1Cc1nnc(C(C)(C)C)o1	i
CCOc1ccc(C(=O)Nc2c(C(=O)c3ccccc3)oc3ccccc23)cc1	-8.1%
COCCNC(=O)c1cc(C2CC2)nc2onc(C3CCNC3)c12 (configuration not stated)	3.4%
O=C(c1cn(C2CNC2)nn1)N1CCCC1	4.6%
O=C(C1CCN(c2nc(-c3ccccc3)nc3c2CCC3)CC1)N1CCNCC1	12.6µM*
COc1ccc(CNC(=O)C(C)n2ccc3cc(S(=O)(=O)N4CCCC4)ccc32)cc1OC (configuration not stated)	i
COCCn1ncc(N2CCC(NC(=O)c3ccc(C(C)C)cc3)CC2)cc1=O	-5.7%
CC(C)(C)C(=O)N1CCC2(CC1)CCN(Cc1cccs1)c1ccccc1O2	10µM*
Cn1nccc1C(=O)N1CCC2(CC1)OCCN(Cc1ccccc1F)C2=O	-8.4%[44.1 µM]
O=C(NCCn1c(=O)c(=O)[nH]c2ccccc21)C1CC(=O)N(c2n[nH]c3ccccc23)C1 (configuration not stated)	i
CCOc1cccc(-c2nnc(CCC(=O)NCCc3ccccc3)c(=O)[nH]2)c1	i
N#CC1CCN(C(=O)c2nc(-c3cccc(C(F)(F)F)c3)c3ccccn23)CC1	i
CCNC(=O)CCc1c(CC)nn(-c2ccc(OC)cc2)c1Oc1cccc(F)c1	i
COC(=O)[C@@H]1Cc2ncn(Cc3ccc(Cl)cc3)c2CN1C(=O)c1cccs1	i
Clc1ccccc1CNC1(Cc2cc(-c3ccccc3)on2)COC1	8.2%[44.1 µM]
SMILES	Pf Dd2 growth
Cc1noc(C)c1-c1cccc(CCOc2cnc3c(ccn3CC(=O)O)c2)c1	i
O=C1CCCCC(C(=O)NCCc2ccncc2)N1 (configuration not stated)	9.6%
COc1ccc(NC(=O)CN2C(=O)NC3(CCC(C)CC3)C2=O)c(OC)c1 (configuration not stated)	-11.6%
COc1ccc(OC)c(NC(=O)c2ccc3c(c2)C(O)CCCCCN3C)c1 (configuration not stated)	i
C[C@@H]1C(=O)O[C@H]2[C@H]1CC[C@@]1(C)Cc3sc(NS(=O)(=O)c4ccc(F)c(Cl)c4)nc3[C@@H](C)[C@H]21	-13.3%
COC1CCC(C(=O)N2CC(COc3ccccc3)C3(C2)CN(c2ccccc2)C3)CC1 (configuration not stated)	-13.1%[44.1 µM]
CCCCN1C(=O)[C@@H]2C[C@@H](O)CN2C2(CN(C)C2)C1=O	-15.7%[44.1 µM]
O=C(NCc1ccc(F)cc1)c1nc(-c2cccc(C(F)(F)F)c2)c2cnccn12	2.51µM*
O=C1Nc2ccccc2CN(Cc2ccncc2)C12CCNCC2	0.5%
Cn1nc2n(c1=O)CCN(C1CCSCC1)CC2	20.4%
COc1ccc2[nH]c3c(c2c1)CCNC31CCN(C(=O)CC(C)C)CC1	7.94µM*
Cc1ccccc1NC(=O)CN1C(=O)NC2(CCC(C(C)(C)C)CC2)C1=O (configuration not stated)	-26.2%
CNC(=O)N1CCC(C2CCN(C(=O)c3cscn3)C2)CC1 (configuration not stated)	1.1%
COCCc1nncn1C1CCN(S(=O)(=O)c2ccc(F)c(C)c2)CC1	-5.3%
O=c1c(S(=O)(=O)c2ccccc2)cn(Cc2ccccc2)c2cc(N3CCOCC3)c(F)cc12	8.91µM*
CCc1ccc(OCC(=O)c2ccc3c(c2)N(CC(=O)NCCCOC)C(=O)CO3)cc1	i
Cc1cccc(OCC(O)Cn2c(=N)n(CCN3CCCCC3)c3ccccc32)c1 (configuration not stated)	10µM*
